KB-V1 cytotox – qHTS assay for MDR1-selective chemotherapeutics: Primary screen using the drug-selected MDR subline cells KB-V1; KB-V1 MDR cells viability, CellTiter-Glo, 72 h; Potency, µM (doses to about 46.1 µM), hits mostly cytotoxic; 400,000 tested, 3.4% active; AID 1347076, 2019; also: % is scaled to controls: 0 for no effect and ±100 for the full control effect; nearly all actives have a fitted effect of over 60% in size
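Luminescent ATP read-out (CellTiter-Glo, 10 min) measures survival of drug-selected KB-V1 MDR cells after 72 h, 37 degrees C compound exposure. Medium: phenol-red-free DMEM, 10% FBS. Values from fitted concentration-response curves.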
MCF10A rereplic – A quantitative high throughput screen for small molecules that induce DNA re-replication in MCF 10a normal breast cells. MCF 10A DNA re-replication, Hoechst nuclear intensity, 48 h. Potency, µM (doses to about 46.1 µM), inactives show top-dose activity, positive = re-replication, actives largely listed as activators. 350,000 tested, 2.9% active. AID 624296, 2012; also: % of control where 0% means no effect; nearly all actives have a fitted effect of over 50% in size
PTAP TSG101 blk – qHTS Assay for Iinhibitors of HIV-1 Budding by Blocking the Interaction of PTAP/TSG101; Fluorescence polarization, FITC-PTAP peptide / Tsg101 binding; Tumor susceptibility gene 101 protein (Homo sapiens), Q99816; Potency, µM (doses to about 115 µM), without a hit: at the top dose activity change, negative = inhibition, hits mostly inhibitors; 340,000 tested, under 10 active; active = well fitted inhibition curve with a large enough effect in the main read-out, with a control signal flat, not every such curve was filed as active; inconclusive = small, poorly fitted or top-dose-only effect, or effect the other way, or a change in a side signal; inactive = no such curve, though single readings can be large or run the other way; also: % of control where 0% means no effect
Target sequence (Q99816 whole entry, looked up): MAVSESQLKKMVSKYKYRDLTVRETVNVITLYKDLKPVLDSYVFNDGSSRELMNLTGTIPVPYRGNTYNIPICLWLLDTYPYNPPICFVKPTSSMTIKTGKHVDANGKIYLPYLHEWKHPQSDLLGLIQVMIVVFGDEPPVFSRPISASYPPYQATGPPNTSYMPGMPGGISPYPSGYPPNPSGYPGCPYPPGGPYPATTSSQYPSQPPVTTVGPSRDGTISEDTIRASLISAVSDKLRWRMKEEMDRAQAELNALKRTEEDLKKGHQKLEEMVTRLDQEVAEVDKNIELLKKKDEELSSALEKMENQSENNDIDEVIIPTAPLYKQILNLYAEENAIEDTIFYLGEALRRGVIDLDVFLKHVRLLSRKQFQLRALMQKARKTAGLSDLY
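Fluorescence polarization binding of Tsg101 binding domain (10 uM final) to FITC-labeled PTAP peptide (50 nM final) in HEPES pH 7.5 buffer with NaCl, Tween 20, EDTA, TCEP. Compounds added before peptide; binding 20 min at RT.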
KB-3-1 cytotox – qHTS assay for MDR1-selective chemotherapeutics: Primary screen using the parental adenocarcinoma cell KB-3-1 | 400,000 tested, 1.4% active | KB-3-1 viability, CellTiter-Glo ATP luminescence, 72 h | AID 1347075, 2019 | Potency, µM (highest dose often 46.1 µM), most hits filed as cytotoxic; also: % is scaled to controls: 0 for no effect and ±100 for the full control effect; nearly all actives have a fitted effect of over 60% in size
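Multi-concentration cytotoxicity screen in KB-3-1 cells grown in DMEM lacking phenol red with 10% FBS. After 72 h at 37 °C with compound, ATP-dependent luminescence was recorded.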
RGS4 inhibitor – Inhibitors of Regulator of G Protein Signaling (RGS) 4: qHTS | Transcreener GDP fluorescence polarization, RGS4-accelerated GTP hydrolysis | 390,000 tested, 0.039% active | Potency, µM (top dose mostly 114 µM), without a hit: top-dose activity change, negative = inhibition, hits mostly inhibitors; also: % is scaled to controls: 0 for no effect and ±100 for the full control effect; nearly all actives have a fitted effect of over 75% in size
Target sequence (P49798 whole entry, looked up): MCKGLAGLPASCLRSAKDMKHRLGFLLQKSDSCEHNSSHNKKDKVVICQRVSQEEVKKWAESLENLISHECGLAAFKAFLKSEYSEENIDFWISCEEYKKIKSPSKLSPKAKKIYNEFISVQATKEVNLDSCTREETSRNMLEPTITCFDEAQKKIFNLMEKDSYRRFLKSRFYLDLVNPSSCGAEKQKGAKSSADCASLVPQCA
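MLSMR compounds (23 nl, pin-transferred) preincubated 10 min at room temperature with a 500nM (2x) first reagent, then RGS4 at 900nM (2x) plus Transcreener GDP mix added; fluorescence polarization (620/688 nm) read before and after 90 min at 30 °C.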
SW480 rereplic – A quantitative high throughput screen for small molecules that induce DNA re-replication in SW480 colon adenocarcinoma cells | 340,000 tested, 1.8% active | Potency, µM (titrated, usually from 46.1 µM), inactives show at the highest dose re-replication activation, usual class: activators | SW480 DNA re-replication, Hoechst DNA content imaging, 48 h; also: % of control where 0% means no effect; nearly all actives have a fitted effect of over 55% in size
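Image-based DNA-content assay: after two days of treatment, nuclei were labelled with the DNA dye Hoechst and imaged, and hits were compounds raising the count of nuclei showing high fluorescence intensity.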
Active calls of the source: *; i = inactive; ? = inconclusive; . = no result given; ! = a repeat was not active; [ ] = remark or other dose. Most compounds without a hit are left out; they make up all but 6.6% or so of the library. Unless noted, calls follow the shape of the dose curve; as a rule, active = well fitted curve in the direction sought with a large enough effect; inconclusive = small, poorly fitted or top-dose-only effect, or another doubt; inactive = no such curve, though single readings can be large; an effect the other way counts as inactive or inconclusive. Potency is read from the fitted curve at half-maximal effect.

SMILES	KB-V1 cytotox	MCF10A rereplic	PTAP TSG101 blk	KB-3-1 cytotox	RGS4 inhibitor	SW480 rereplic
CCCCn1c(=O)c(C(=O)NCc2ccccc2)c(O)c2ccccc21	i	-4%	-9%	i	-11%	1%
CC1=CC2OC3CC4OC(=O)C=CC=CC(C(C)O)OCC(O)C5(C)OC5C(=O)OCC2(CC1O)C4(C)C31CO1 (configuration not stated)	?	16%	-5%	0.015µM*	-27%	15%
O=C(Cc1ccc(Cl)c(Cl)c1)N1CCCCC1CN1CCCC1 (configuration not stated)	.	.	.	.	-10%[56.9 µM]	.
O=C(COc1ccc2ccccc2c1)N1CCN(Cc2c[nH]c3ccccc23)CC1	?	?	-3%	?	-49%	?
CC[C@H](C)[C@@H](C(=O)N1CCCC1c1nccs1)N(C)C(=O)[C@H](CC(C)C)N(C)C(=O)[C@H](Cc1ccc(OC)cc1)N(C)C(=O)/C=C(\C)OC (some centres not stated)	i	?	-9%	i	7%	21µM*
CCCCNC(=O)c1c(N)n(CCCOC)c2nc3ccccc3nc12	18µM*	10µM*	-10%	i	-5%	2.1µM*
CCOC(=O)Cn1c(-c2ccccc2)ccc(C#N)c1=O	i	-18%	-3%	i	0%	?
CC12CCC(O)CC1CCC1C2CCC2(C)C(C3=CC(=O)OC3)C(O)CC12O (configuration not stated)	4.1µM*	2.1µM*	-3%	?	-23%	23µM*
CCCCCn1c(NC(=O)c2ccco2)c(C(=O)OCC)c2nc3ccccc3nc21	i	5.8µM*	-7%	i	?	3.7µM*
OCc1cccc[n+]1CCc1ccccc1	i	-1%	-8%	i	-45%	-118%
CC(C)NCC(O)c1ccc(C2CCCC2)cc1 (configuration not stated)	23µM*	12%	-1%	i	-4%	-23%
COC(=O)CN1CN(c2ccccc2)C2(CCN(Cc3ccc4ccccc4c3)CC2)C1=O	.	.	.	.	-15%[56.9 µM]	.
CCCCCn1c(=O)c(C(=O)Nc2nc(CC(=O)OCC)cs2)c(O)c2ccccc21	6.5µM*	-3%	1%	i	-14%	-3%
C[C@H]1CCC[C@H](O)CCCCCc2cc(O)cc(O)c2C(=O)O1	?	?	-5%	?	13%	?
O=[N+]([O-])c1cc(C(F)(F)F)c(Cl)c([N+](=O)[O-])c1Nc1ncc(C(F)(F)F)cc1Cl	?	.	.	1.5µM*	.	.
Cc1ccc(-c2nc(N(C)C3CCN(C)CC3)c3ccccc3n2)cc1	21µM*	6%	-7%	i	-8%	13%
CC(C)OCCCNC(=O)c1c(N)n(Cc2cccs2)c2nc3ccccc3nc12	?	1.8µM*	?	?	4%	3.7µM*
CCOC(=O)c1c(N)n(CCCOC(=O)c2ccco2)c2nc3ccccc3nc12	?	?	-6%	12µM*	-7%[11.4 µM]	?
C/C=C1/CN2CC[C@]34C(=C(C=O)[C@H]1C[C@@H]23)Nc1ccccc14	.	.	.	.	i	.
C[C@@H](Cc1cccc(C(F)(F)F)c1)NCCCc1ccccc1	.	.	.	.	i	.
COc1ccc(Cn2c(N)c(C(=O)NCc3ccco3)c3nc4ccccc4nc32)cc1OC	21µM*	?	0%	?	?	0.52µM*
COc1cc(/C=C2\C[C@H]3[C@@H]4CC=C5C[C@@H](N6CCCC6)CC[C@]5(C)[C@H]4CC[C@]3(C)[C@H]2O)cc(OC)c1OC	2.9µM*	?	-4%	i	?	20%
CCOP(=O)(/C(C#N)=C(\C)O)c1ccccc1 (configuration not stated)	i	-2%	-8%	i	?	-82%
COc1ccc(NS(=O)(=O)c2ccc3c(c2)oc(=O)n3C)cc1Cl	?	8%	-9%	i	9%	-27%
O=[N+]([O-])c1ccc(N2CCCC2)c2ncccc12	?	-3%	-17%	i	11%	-10%
CCCCN1C(=O)NC(=O)C2(Cc3c(nc4ccccn4c3=O)N3CCc4ccccc4C32)C1=O (configuration not stated)	i	1%	-4%	i	-10%	-3%
COC(=O)[C@]1(C)N[C@H](CN(C)S(=O)(=O)c2ccc(-c3ccccc3)cc2)[C@@H]2C(=O)N(Cc3ccccc3)C(=O)[C@@H]21	i	?	-7%	i	-25%	4%
Cn1cc(C(=O)OCC(=O)Nc2ccccc2)c2ccccc21	21µM*	-1%	-7%	i	-24%	-6%
CCCC(=O)Nc1ccc(N2CCN(CC)CC2)c(Cl)c1	?	-10%	0%	i	8%[11.4 µM]	5%
